Reference: PubChem BioAssay (NCI)
About 83,000 compounds went through this panel and 20% of them were active in at least one assay; those are over-represented in the sample as a whole.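 How to read the values: 0–100, growth inhibition (40 = 60% inhibited); 0, no net growth; -100 to 0, cell death (-40 = 40% of starting cells died; -100 = all dead).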 Activity calls are given as the source filed them. Rule for the calls: active = growth percent below 10; inactive = the rest.

Assays:
Experiment in all cases: NCI-60 one-dose screen, 48 h (100 = growth as untreated, 0 = no growth, -100 = all killed)
Settings in all cases: 10 µM unless noted
MOLT-4 leukemia = system: MOLT-4 leukemia
SR leukemia = system: SR leukemia
RPMI-8226 leukemia = system: RPMI-8226 leukemia
OVCAR-8 ovarian = system: OVCAR-8 ovarian
OVCAR-5 ovarian = system: OVCAR-5 ovarian
OVCAR-4 ovarian = system: OVCAR-4 ovarian
SK-OV-3 ovarian = system: SK-OV-3 ovarian
IGROV1 ovarian = system: IGROV1 ovarian
OVCAR-3 ovarian = system: OVCAR-3 ovarian
HS 578T breast = system: HS 578T breast
NCI/ADR-RES ovarian = system: NCI/ADR-RES ovarian
T-47D breast = system: T-47D breast
BT-549 breast = system: BT-549 breast
MDA-MB-435 melanoma = system: MDA-MB-435 melanoma
SW-620 colon = system: SW-620 colon
MCF7 breast = system: MCF7 breast
HCT-116 colon = system: HCT-116 colon
HCC-2998 colon = system: HCC-2998 colon
KM12 colon = system: KM12 colon

Measured: growth

COC(=O)[C@@H](C)C[C@H](Cc1ccccc1)NC(=O)c1csc([C@@H](C[C@H](C(C)C)N(C)C(=O)C2(NC(=O)[C@H]3CCCCN3C)CCC2)OC(C)=O)n1
active: MOLT-4 leukemia 5.46% | SR leukemia 5.54% | OVCAR-3 ovarian -6.95% | MDA-MB-435 melanoma -25.3% | HCT-116 colon 3.39% | KM12 colon 5.71%
inactive: RPMI-8226 leukemia 13.5% | OVCAR-8 ovarian 27.2% | OVCAR-5 ovarian 24% | OVCAR-4 ovarian 50% | SK-OV-3 ovarian 28.7% | IGROV1 ovarian 23.2% | HS 578T breast 13% | NCI/ADR-RES ovarian 46.5% | T-47D breast 50.1% | BT-549 breast 11.6% | SW-620 colon 23% | MCF7 breast 21.9% | HCC-2998 colon 12.4%

CCOC(=O)[C@@H](C)C[C@H](Cc1ccccc1)NC(=O)c1csc([C@@H](C[C@H](C(C)C)N(C)C(=O)[C@@H](NC(=O)[C@H]2C[C@H](O)CCN2C)C(C)C)OC(C)=O)n1
active: SR leukemia 5.63% | RPMI-8226 leukemia 5.82% | SK-OV-3 ovarian 7.61% | OVCAR-3 ovarian 5.22% | BT-549 breast -31.9% | MDA-MB-435 melanoma -40.9% | HCT-116 colon -12.6% | KM12 colon 5.96%
inactive: MOLT-4 leukemia 11.9% | OVCAR-8 ovarian 14.8% | OVCAR-5 ovarian 41.8% | OVCAR-4 ovarian 35.2% | IGROV1 ovarian 20.3% | HS 578T breast 19.4% | NCI/ADR-RES ovarian 45.3% | T-47D breast 79.4% | SW-620 colon 25.1% | MCF7 breast 20% | HCC-2998 colon 19.6%

C[N+]12CN3CN(CN(C3)C1)C2
inactive: MOLT-4 leukemia 123% | SR leukemia 138% | RPMI-8226 leukemia 88% | OVCAR-8 ovarian 100% | OVCAR-5 ovarian 82.7% | OVCAR-4 ovarian 105% | SK-OV-3 ovarian 118% | IGROV1 ovarian 91.2% | OVCAR-3 ovarian 115% | HS 578T breast 98% | NCI/ADR-RES ovarian 97.9% | T-47D breast 93% | BT-549 breast 113% | MDA-MB-435 melanoma 101% | SW-620 colon 96.7% | MCF7 breast 97.3% | HCT-116 colon 92.8% | HCC-2998 colon 99.3% | KM12 colon 111%

C=COC(=O)CCN1CC1
inactive: MOLT-4 leukemia 98.2% | SR leukemia 100% | RPMI-8226 leukemia 104% | OVCAR-8 ovarian 104% | OVCAR-5 ovarian 110% | OVCAR-4 ovarian 107% | SK-OV-3 ovarian 101% | IGROV1 ovarian 108% | OVCAR-3 ovarian 112% | HS 578T breast 104% | NCI/ADR-RES ovarian 111% | T-47D breast 106% | BT-549 breast 110% | MDA-MB-435 melanoma 105% | SW-620 colon 106% | MCF7 breast 101% | HCT-116 colon 103% | HCC-2998 colon 110% | KM12 colon 107%

COc1ccc(S(=O)(=O)Nc2c(/C=C\c3cc(OC)c(OC)c(OC)c3)ccc(OC)c2O)cc1OC
active: SK-OV-3 ovarian 9.89% | OVCAR-3 ovarian -20.9% | NCI/ADR-RES ovarian 2.42% | MDA-MB-435 melanoma -52% | KM12 colon 4.9%
inactive: MOLT-4 leukemia 16.8% | SR leukemia 15.9% | RPMI-8226 leukemia 25.4% | OVCAR-8 ovarian 20.3% | OVCAR-5 ovarian 33.7% | OVCAR-4 ovarian 43% | IGROV1 ovarian 23.9% | HS 578T breast 16.3% | T-47D breast 100% | BT-549 breast 20.7% | SW-620 colon 22.6% | MCF7 breast 15.7% | HCT-116 colon 12.6% | HCC-2998 colon 22.6%

COC(=O)[C@@H](C)C[C@H](Cc1ccccc1)NC(=O)c1nc([C@@H](C[C@H](C(C)C)N(C)C(=O)[C@@H](NC(=O)[C@H]2CC(=O)CCN2C)C(C)C)OC(C)=O)sc1C(C)C
inactive: MOLT-4 leukemia 15% | SR leukemia 10.9% | OVCAR-5 ovarian 35.5% | OVCAR-4 ovarian 45.8% | SK-OV-3 ovarian 29.1% | IGROV1 ovarian 14.4% | NCI/ADR-RES ovarian 54.3% | T-47D breast 82.9% | SW-620 colon 24.2% | MCF7 breast 24.6% | HCC-2998 colon 24.6%
active: RPMI-8226 leukemia -3.35% | OVCAR-8 ovarian 8.46% | OVCAR-3 ovarian -15.6% | HS 578T breast 9.66% | BT-549 breast -10.6% | MDA-MB-435 melanoma -43.4% | HCT-116 colon 5.82% | KM12 colon 6.01%

CCCCCCCCCCCCCCCCCC1OC[C@H](COC(=O)O[C@@H](C(=O)O[C@H]2C[C@@]3(O)[C@@H](OC(=O)c4ccccc4)[C@@H]4[C@]5(OC(C)=O)CO[C@@H]5C[C@H](O)[C@@]4(C)C(=O)[C@H](OC(C)=O)C(=C2C)C3(C)C)[C@@H](NC(=O)c2ccccc2)c2ccccc2)O1 (some centres not stated)
active: MDA-MB-435 melanoma -29.7%
inactive: MOLT-4 leukemia 55.1% | SR leukemia 44.9% | RPMI-8226 leukemia 17.5% | OVCAR-8 ovarian 61.5% | OVCAR-5 ovarian 41.5% | OVCAR-4 ovarian 75.5% | SK-OV-3 ovarian 62.8% | IGROV1 ovarian 42.9% | OVCAR-3 ovarian 31.9% | HS 578T breast 60.7% | NCI/ADR-RES ovarian 103% | T-47D breast 50.4% | BT-549 breast 53.8% | SW-620 colon 46.9% | MCF7 breast 25.9% | HCT-116 colon 17.8% | HCC-2998 colon 54.1% | KM12 colon 26.4%

COc1cc([C@@H]2c3cc4c(cc3[C@H](OC(C)=O)[C@H]3COC(=O)[C@@H]23)OCO4)cc(OC)c1OC
active: OVCAR-8 ovarian 6.28% | SK-OV-3 ovarian -10.2% | HS 578T breast 7.08% | NCI/ADR-RES ovarian -43% | BT-549 breast 8.82% | MDA-MB-435 melanoma -24.4% | HCT-116 colon -14.2% | HCC-2998 colon -21% | KM12 colon -37.1%
inactive: MOLT-4 leukemia 16.4% | SR leukemia 15.6% | RPMI-8226 leukemia 23.6% | OVCAR-5 ovarian 26.4% | OVCAR-4 ovarian 29.9% | IGROV1 ovarian 16.8% | OVCAR-3 ovarian 13.2% | T-47D breast 99.2% | SW-620 colon 26.8% | MCF7 breast 13.5%
